The text below walks through data of publication PMC8384837, “Expanding the binding specificity for RNA recognition by a PUF domain”.

What all share (assay): yeast three-hybrid, YBZ-1, SC-Leu-His + 0.5 mM 3-AT, 4 days
Holding throughout (settings): tags: N-Gal4 AD-HA kept; label: inside an RPR1-promoter hybrid RNA with tandem MS2 sites; ssRNA

The target of test [1] is PUM1 PUF domain R3-VFA (Homo sapiens, UniProt Q14671 828-1176, C935V;R936F;Q939A). The method, boiled down:
(§1)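 Sequencing with Illumina followed PCR amplification of the repeat regions from transformants grown four days on SC-Leu (input) or SC-Leu-His + 0.5 mM 3-AT (selection). The transformants were strain YBZ-1 with a LexA–MS2 coat fusion and a HIS3 reporter, carrying Pumilio-1 PUF domain libraries and matching RNA elements. The interaction score is the log change in variant frequency from input to selection, computed in log2 with a pseudocount of 1 for absent variants.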

Test [2] deals with PUM1 PUF domain R3-SRS (Homo sapiens, UniProt Q14671 828-1176, C935S;Q939S). In short, it runs like this: as §1
Test [3] addresses PUM1 PUF domain R3-WYG (Homo sapiens, UniProt Q14671 828-1176, C935W;R936Y;Q939G). The method, boiled down:
as §1

Test [4] concerns the target PUM1 PUF domain R1-KVR (Homo sapiens, UniProt Q14671 828-1176, S863K;R864V;Q867R). The method, boiled down: as §1
Test [5] concerns the target PUM1 PUF domain R1-RLC (Homo sapiens, UniProt Q14671 828-1176, S863R;R864L;Q867C). The method, boiled down:
as §1

The target in test [6] is PUM1 PUF domain R1-RHR (Homo sapiens, UniProt Q14671 828-1176, S863R;R864H;Q867R). The method, boiled down: as §1
The target of test [7] is PUM1 PUF domain R5-RWS (Homo sapiens, UniProt Q14671 828-1176, C1007R;R1008W;Q1011S). In short, it runs like this: as §1
Test [8] addresses PUM1 PUF domain R5-PHG (Homo sapiens, UniProt Q14671 828-1176, C1007P;R1008H;Q1011G). In short, it runs like this: as §1
Test [9] addresses PUM1 PUF domain R5-RHC (Homo sapiens, UniProt Q14671 828-1176, C1007R;R1008H;Q1011C). In short, it runs like this:
as §1

Test [10] deals with PUM1 PUF domain R5-GMI (Homo sapiens, UniProt Q14671 828-1176, C1007G;R1008M;Q1011I). In short, it runs like this:
as §1

Test [11] has as its target PUM1 PUF domain R2-LWT (Homo sapiens, UniProt Q14671 828-1176, N899L;Y900W;Q903T). In short, it runs like this: as §1
Test [12] has as its target PUM1 PUF domain R8-MRR (Homo sapiens, UniProt Q14671 828-1176, N1122M;Y1123R;Q1126R). The method, boiled down: as §1
In test [13] the target is PUM1 PUF domain R8-VYP (Homo sapiens, UniProt Q14671 828-1176, N1122V;Q1126P). In short, it runs like this: as §1
Test [14] addresses PUM1 PUF domain R8-FYR (Homo sapiens, UniProt Q14671 828-1176, N1122F;Q1126R). In short, it runs like this: as §1
Test [15] addresses PUM1 PUF domain R8-KFD (Homo sapiens, UniProt Q14671 828-1176, N1122K;Y1123F;Q1126D). The method, boiled down: as §1
The target of test [16] is PUM1 PUF domain R3-PWL (Homo sapiens, UniProt Q14671 828-1176, C935P;R936W;Q939L). The method, boiled down:
as §1

The target in test [17] is PUM1 PUF domain R4-APM (Homo sapiens, UniProt Q14671 828-1176, N971A;H972P;Q975M). The method, boiled down:
as §1

Test [18] addresses PUM1 PUF domain R4-WAC (Homo sapiens, UniProt Q14671 828-1176, N971W;H972A;Q975C). In short, it runs like this: as §1
The target of test [19] is PUM1 PUF domain R3-ACF (Homo sapiens, UniProt Q14671 828-1176, C935A;R936C;Q939F). In short, it runs like this: as §1
For test [20], the target named is PUM1 PUF domain R8-MHR (Homo sapiens, UniProt Q14671 828-1176, N1122M;Y1123H;Q1126R). The method, boiled down:
as §1

Chain of PUM1 PUF domain R4-APM (Q14671 828-1176 N971A/H972P/Q975M): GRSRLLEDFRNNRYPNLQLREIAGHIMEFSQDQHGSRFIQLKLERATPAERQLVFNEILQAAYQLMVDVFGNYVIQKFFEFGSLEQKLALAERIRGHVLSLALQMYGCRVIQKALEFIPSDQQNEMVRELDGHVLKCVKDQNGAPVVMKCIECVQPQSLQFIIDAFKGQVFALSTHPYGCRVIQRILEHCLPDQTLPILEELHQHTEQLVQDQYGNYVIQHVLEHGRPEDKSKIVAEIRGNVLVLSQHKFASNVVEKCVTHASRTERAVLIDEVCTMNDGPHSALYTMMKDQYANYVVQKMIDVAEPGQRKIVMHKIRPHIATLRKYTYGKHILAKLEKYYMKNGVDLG
Chain of PUM1 PUF domain R2-LWT (Q14671 828-1176 N899L/Y900W/Q903T): as the sequence (Q14671 828-1176 N971A/H972P/Q975M) above, with N72L, Y73W, Q76T, A144N, P145H, M148Q counted along it
Chain of PUM1 PUF domain R3-SRS (Q14671 828-1176 C935S/Q939S): as the sequence (Q14671 828-1176 N971A/H972P/Q975M) above, with C108S, Q112S, A144N, P145H, M148Q counted along it
Chain of PUM1 PUF domain R8-FYR (Q14671 828-1176 N1122F/Q1126R): as the sequence (Q14671 828-1176 N971A/H972P/Q975M) above, with A144N, P145H, M148Q, N295F, Q299R counted along it
Chain of PUM1 PUF domain R3-VFA (Q14671 828-1176 C935V/R936F/Q939A): as the sequence (Q14671 828-1176 N971A/H972P/Q975M) above, with C108V, R109F, Q112A, A144N, P145H, M148Q counted along it
Chain of PUM1 PUF domain R5-RHC (Q14671 828-1176 C1007R/R1008H/Q1011C): as the sequence (Q14671 828-1176 N971A/H972P/Q975M) above, with A144N, P145H, M148Q, C180R, R181H, Q184C counted along it
Chain of PUM1 PUF domain R5-PHG (Q14671 828-1176 C1007P/R1008H/Q1011G): as the sequence (Q14671 828-1176 N971A/H972P/Q975M) above, with A144N, P145H, M148Q, C180P, R181H, Q184G counted along it
Chain of PUM1 PUF domain R1-KVR (Q14671 828-1176 S863K/R864V/Q867R): as the sequence (Q14671 828-1176 N971A/H972P/Q975M) above, with S36K, R37V, Q40R, A144N, P145H, M148Q counted along it
Chain of PUM1 PUF domain R8-MRR (Q14671 828-1176 N1122M/Y1123R/Q1126R): as the sequence (Q14671 828-1176 N971A/H972P/Q975M) above, with A144N, P145H, M148Q, N295M, Y296R, Q299R counted along it
Chain of PUM1 PUF domain R8-VYP (Q14671 828-1176 N1122V/Q1126P): as the sequence (Q14671 828-1176 N971A/H972P/Q975M) above, with A144N, P145H, M148Q, N295V, Q299P counted along it
Chain of PUM1 PUF domain R1-RLC (Q14671 828-1176 S863R/R864L/Q867C): as the sequence (Q14671 828-1176 N971A/H972P/Q975M) above, with S36R, R37L, Q40C, A144N, P145H, M148Q counted along it
Chain of PUM1 PUF domain R4-WAC (Q14671 828-1176 N971W/H972A/Q975C): as the sequence (Q14671 828-1176 N971A/H972P/Q975M) above, with A144W, P145A, M148C counted along it
Chain of PUM1 PUF domain R3-PWL (Q14671 828-1176 C935P/R936W/Q939L): as the sequence (Q14671 828-1176 N971A/H972P/Q975M) above, with C108P, R109W, Q112L, A144N, P145H, M148Q counted along it
Chain of PUM1 PUF domain R1-RHR (Q14671 828-1176 S863R/R864H/Q867R): as the sequence (Q14671 828-1176 N971A/H972P/Q975M) above, with S36R, R37H, Q40R, A144N, P145H, M148Q counted along it
Chain of PUM1 PUF domain R3-WYG (Q14671 828-1176 C935W/R936Y/Q939G): as the sequence (Q14671 828-1176 N971A/H972P/Q975M) above, with C108W, R109Y, Q112G, A144N, P145H, M148Q counted along it
Chain of PUM1 PUF domain R3-ACF (Q14671 828-1176 C935A/R936C/Q939F): as the sequence (Q14671 828-1176 N971A/H972P/Q975M) above, with C108A, R109C, Q112F, A144N, P145H, M148Q counted along it
Chain of PUM1 PUF domain R5-GMI (Q14671 828-1176 C1007G/R1008M/Q1011I): as the sequence (Q14671 828-1176 N971A/H972P/Q975M) above, with A144N, P145H, M148Q, C180G, R181M, Q184I counted along it
Chain of PUM1 PUF domain R8-MHR (Q14671 828-1176 N1122M/Y1123H/Q1126R): as the sequence (Q14671 828-1176 N971A/H972P/Q975M) above, with A144N, P145H, M148Q, N295M, Y296H, Q299R counted along it
Chain of PUM1 PUF domain R5-RWS (Q14671 828-1176 C1007R/R1008W/Q1011S): as the sequence (Q14671 828-1176 N971A/H972P/Q975M) above, with A144N, P145H, M148Q, C180R, R181W, Q184S counted along it
Chain of PUM1 PUF domain R8-KFD (Q14671 828-1176 N1122K/Y1123F/Q1126D): as the sequence (Q14671 828-1176 N971A/H972P/Q975M) above, with A144N, P145H, M148Q, N295K, Y296F, Q299D counted along it

Take “GGCUAGAACUAGUGGAUCCCCCGGCGCCCGGCGGCUCGAGCCCGGGUAAGUGUAAGUAGUCUGCAUGCCGCCGGGCGCCAUGCCUGCAGGUCGACUCUAGAAAACAUG”: the binding signal in [1] was 2.39 log2 enrichment (interaction score); in test [2], 2.81 log2 enrichment (interaction score); in test [3], 3.09 log2 enrichment (interaction score).

Consider “GGCUAGAACUAGUGGAUCCCCCGGCGCCCGGCGGCUCGAGCCCGGGUAAGUGUAAAUCGUCUGCAUGCCGCCGGGCGCCAUGCCUGCAGGUCGACUCUAGAAAACAUG”, for which the binding signal in test [4] was 1.81 log2 enrichment (interaction score); in test [5], 3.21 log2 enrichment (interaction score); in [6], 2.88 log2 enrichment (interaction score).

On to “GGCUAGAACUAGUGGAUCCCCCGGCGCCCGGCGGCUCGAGCCCGGGUAAGUGUUAAUAGUCUGCAUGCCGCCGGGCGCCAUGCCUGCAGGUCGACUCUAGAAAACAUG”, for which the binding signal was 6.47 log2 enrichment (interaction score) in test [7], 4.37 log2 enrichment (interaction score) in test [8], 5.98 log2 enrichment (interaction score) in test [9] and 2.18 log2 enrichment (interaction score) in test [10].

Turning to “GGCUAGAACUAGUGGAUCCCCCGGCGCCCGGCGGCUCGAGCCCGGGUAAGUGUAAAAAGUCUGCAUGCCGCCGGGCGCCAUGCCUGCAGGUCGACUCUAGAAAACAUG”, in test [11], the binding signal was 5.62 log2 enrichment (interaction score).

As to “GGCUAGAACUAGUGGAUCCCCCGGCGCCCGGCGGCUCGAGCCCGGGUAAGCGUAAAUAGUCUGCAUGCCGCCGGGCGCCAUGCCUGCAGGUCGACUCUAGAAAACAUG”, the binding signal in test [12] was 2.54 log2 enrichment (interaction score); in [13], 3.87 log2 enrichment (interaction score); in test [14], 5.29 log2 enrichment (interaction score); in test [15] it was 5.69 log2 enrichment (interaction score).

With “GGCUAGAACUAGUGGAUCCCCCGGCGCCCGGCGGCUCGAGCCCGGGUAAGUGUAAAUUGUCUGCAUGCCGCCGGGCGCCAUGCCUGCAGGUCGACUCUAGAAAACAUG”, the binding signal in test [4] is 5.73 log2 enrichment (interaction score); in test [5], 1.93 log2 enrichment (interaction score); in test [6], 2.91 log2 enrichment (interaction score).

On to “GGCUAGAACUAGUGGAUCCCCCGGCGCCCGGCGGCUCGAGCCCGGGUAAGUGUAAUUAGUCUGCAUGCCGCCGGGCGCCAUGCCUGCAGGUCGACUCUAGAAAACAUG”, for which the binding signal was 2.77 log2 enrichment (interaction score) in [1], 3.68 log2 enrichment (interaction score) in test [16], 1.65 log2 enrichment (interaction score) in [2] and 4.81 log2 enrichment (interaction score) in test [3].

Regarding “GGCUAGAACUAGUGGAUCCCCCGGCGCCCGGCGGCUCGAGCCCGGGUAAGUGUAAAGAGUCUGCAUGCCGCCGGGCGCCAUGCCUGCAGGUCGACUCUAGAAAACAUG”, in test [11], the binding signal is 2.4 log2 enrichment (interaction score).

For “GGCUAGAACUAGUGGAUCCCCCGGCGCCCGGCGGCUCGAGCCCGGGUAAGUGUAUAUAGUCUGCAUGCCGCCGGGCGCCAUGCCUGCAGGUCGACUCUAGAAAACAUG”, the binding signal in test [17] was 2.03 log2 enrichment (interaction score).

Take “GGCUAGAACUAGUGGAUCCCCCGGCGCCCGGCGGCUCGAGCCCGGGUAAGUGUACAUAGUCUGCAUGCCGCCGGGCGCCAUGCCUGCAGGUCGACUCUAGAAAACAUG”: the binding signal was 2.11 log2 enrichment (interaction score) in [17] and 2.99 log2 enrichment (interaction score) in test [18].

For “GGCUAGAACUAGUGGAUCCCCCGGCGCCCGGCGGCUCGAGCCCGGGUAAGUGUAAAUAGUCUGCAUGCCGCCGGGCGCCAUGCCUGCAGGUCGACUCUAGAAAACAUG”, the binding signal is 4.28 log2 enrichment (interaction score) in [17]; 4.04 log2 enrichment (interaction score) in test [19]; 2.76 log2 enrichment (interaction score) in [16]; 1.68 log2 enrichment (interaction score) in test [12]; 2.77 log2 enrichment (interaction score) in [13]; 4.89 log2 enrichment (interaction score) in [8]. The binding signal was 3.15 log2 enrichment (interaction score) in test [9]; 5.38 log2 enrichment (interaction score) in test [14]; 3.92 log2 enrichment (interaction score) in [20]; 4.33 log2 enrichment (interaction score) in test [2]; 3.2 log2 enrichment (interaction score) in test [18]; 1.6 log2 enrichment (interaction score) in [11].
